PubChem BioAssay (NCI)
Compounds without any hit were thinned out: in the full panel of roughly 79,000, 15% have a hit. Cut-off read from the data, not from the text of the source: active = growth inhibition above about 70%; inactive = the rest.

What was measured:
[1] = NCI Yeast Anticancer Drug Screen. Data for the mec2-1 strain (AID 157); conditions: S. cerevisiae mec2-1 strain, at 50.0 µM, hits give high values
Method in brief: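 Using mec2-1 yeast: add compound, measure growth, express inhibition versus vehicle-treated cultures.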

[2] = NCI Yeast Anticancer Drug Screen. Data for the sgs1 mgt1 strain (AID 161);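 note: 0% = growth of cultures given vehicle only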; conditions: S. cerevisiae sgs1 mgt1 strain, at 50.0 µM, hits give high values
Method in brief: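 Percent growth inhibition was derived by comparing compound-exposed mutant yeast with vehicle-exposed cultures. The strain carries alterations in DNA damage repair.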

[3] = NCI Yeast Anticancer Drug Screen. Data for the cln2 rad14 strain (AID 165);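 note: 0% = growth equal to vehicle treated cultures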; conditions: S. cerevisiae cln2 rad14 strain, at 50.0 µM, hits give high values
Method in brief: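 Yeast strain cln2 rad14, bearing defects in cell cycle control and DNA repair, serves as the test system; values reflect growth inhibition compared with vehicle.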

[4] = NCI Yeast Anticancer Drug Screen. Data for the bub3 strain (AID 167); conditions: S. cerevisiae bub3 mutant strain, at 50.0 µM, hits give high values
Method in brief: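 Inhibition values come from growth of compound-treated mutant yeast normalised to vehicle-treated controls.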

[5] = NCI Yeast Anticancer Drug Screen. Data for the mlh1 rad18 strain (AID 175); conditions: S. cerevisiae mlh1 rad18 strain growth inhibition; at 50.0 µM; hits give high values
Method in brief: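 Steps: expose repair-defective yeast to compound; measure growth; express inhibition against vehicle-treated controls.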

Measured: growth inhibition

C1CCC(C(CCCCC(C2CCCCC2)C2CCCCC2)C2CCCCC2)CC1
inactive: [1] -3.8% | [2] 27.2% | [3] 16.1% | [4] -0.7% | [5] -2.6%

N#CC(C#N)=NNc1ccc2cn[nH]c2c1
inactive: [1] 28.2% | [2] 2.7% | [3] -21.1% | [4] -39.5% | [5] -1.95%

COC(=O)C(=O)c1cc(C)n(C)c(=O)c1CN1C(=O)c2ccccc2C1=O
inactive: [1] 14.8% | [2] 13.8% | [3] -18.9% | [4] -11.8% | [5] -12.8%

Cc1ccc(C)c(NC(=O)Nc2ccc(Nc3ccccc3)cc2)c1
inactive: [1] 12.8% | [2] 15.8% | [3] -18.4% | [4] 17.1% | [5] 33%

O=C(C1OC1c1cccc([N+](=O)[O-])c1)C12CC3CC(CC(C3)C1)C2 (stereo not given)
inactive: [1] 32% | [2] 37.2% | [3] 17.1% | [4] 53% | [5] 54.5%

CCCCC1CCC(C(=O)O)=NC1 (stereo not given)
inactive: [1] 6.7% | [2] 25.1% | [3] -9.95% | [4] -0.45% | [5] -11.4%

CC(C)=C1CCC(CN2CCCC2)C1=O (stereo not given)
inactive: [1] 13.4% | [2] 17.4% | [3] 19.2% | [4] 6.2% | [5] 23.6%

Clc1ccc(CCc2ccncn2)c(Cl)c1
inactive: [1] 16.1% | [2] 5.7% | [3] 17.7% | [4] 14.7% | [5] 51.6%

[O-]c1on[n+](-c2ccccc2)c1CN1CCOCC1
inactive: [1] -8.35% | [2] -9.9% | [3] -45% | [4] 8.1% | [5] -3.05%

COc1ccc2cc(C(=O)Nc3ccc(O)c(C(=O)O)c3)ccc2c1OC
inactive: [1] 0.5% | [2] -7.6% | [3] -10.6% | [4] 2.95% | [5] -22.6%

COC(=O)c1ccc(CSc2ccccc2NC(=S)Nc2cccc(SC)c2)o1
inactive: [1] -38.8% | [2] -18.6% | [3] 5.9% | [4] -31.9% | [5] -26.6%

COc1ccc(NC(=O)c2cccc([N+](=O)[O-])c2)cc1
inactive: [1] 23.1% | [2] 24.6% | [3] 1.8% | [4] 4.1% | [5] 5.8%

N#Cc1c(-c2ccc(Cl)cc2)c2c(n(C3OC(CO)C(O)C(O)C3O)c1=S)CCC2 (stereo not given)
inactive: [1] 32.1% | [2] 61.3% | [3] 31.9% | [4] 50.4% | [5] 42.4%

COc1ccc(NC(N)=O)cc1
inactive: [1] -16.4% | [2] 0.05% | [3] -1.25% | [4] -6.35% | [5] 10.4%

Cc1ccc(S(=O)(=O)/C(C#N)=C\N2CCNC2=S)cc1
inactive: [1] -24.3% | [2] -6.4% | [3] 13.5% | [4] 4.4% | [5] -2.25%

COC(=O)C1Cc2cc(OC)c(OC)cc2C(c2ccc(OC)c(OC)c2)C1C(N)=O (stereo not given)
inactive: [1] 11.3% | [2] -8.3% | [3] 0.25% | [4] -0.9% | [5] -1.95%

CN(C)C(=S)c1cccc2ccccc12
inactive: [1] -10.5% | [2] -1.95% | [3] -31.4% | [4] -27.2% | [5] -8.45%

CC(=O)CC(=O)N1C(C)CCCC1C (stereo not given)
inactive: [1] -36.7% | [2] -7.55% | [3] -0.4% | [4] -18.1% | [5] -18.7%

O=c1[nH]c(=O)c2[nH]cnc2[nH]1
inactive: [1] -6% | [2] 5.9% | [3] 2.55% | [4] 9.9% | [5] 9.75%
